# Laboratory results taken from the supplement of paper PMC11219838.
# Test system: Caenorhabditis elegans L1 (N2)
# Experiment: survival and reproduction score of C. elegans L1 (0: 0-10 living worms, 1: 11-20, 2: 21-50, 3: >50, 4: overgrown) (score 0-4); higher = more worms, less nematicidal, active = 1 or less; extreme values may be limits of the assay
# Settings: 60 µM; 6 days; temperature: 20 °C
# Method in brief: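 Synchronized C. elegans N2 L1s (about 20 per well) were grown in 96-well plates in liquid NGM with E. coli HB101 and compound at 60 µM final (0.6% v/v DMSO), shaken sealed at 200 rpm and 20 °C for 6 days. The ordinal score for survival and reproduction counted living worms per well under a dissection microscope. The scale ran 0 (0–10 worms) to 4 (overgrown, starved), averaged over two biological replicates.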
row,SMILES,survival and reproduction score
1,Brc1ccccc1-c1nc(-c2ccncc2)no1,0 (active)
2,CCN(CC)C(=O)CSc1nnc(-c2cccc(Cl)c2)o1,4 (inactive)
3,Cc1ccc(-c2noc(-c3ccc(C)cc3C)n2)cc1,4 (inactive)
4,Cc1cccc(-c2noc(C3CCCCC3)n2)c1,3.5 (inactive)
5,Clc1ccc(-c2nc(-c3ccncc3)no2)cc1,0.5 (active)
6,Cc1ccc(-c2noc(-c3ccc(-n4nncc4C)cc3)n2)cc1,4 (inactive)
7,O=C(c1ccccc1-c1nc(-c2ccccc2Cl)no1)N1CCCC1,4 (inactive)
8,COc1ccc(-c2noc(-c3ccc(C)cc3)n2)cc1,3 (inactive)
9,CCOc1cc(-c2nc(-c3ccccc3C)no2)cc(OCC)c1OCC,4 (inactive)
10,Cc1cccc(C)c1NC(=O)CSc1nnc(-c2ccncc2)o1,4 (inactive)
11,c1ccc2c(OCc3nc(-c4ccncc4)no3)cccc2c1,4 (inactive)
12,O=C(CSc1nnc(-c2ccco2)o1)c1ccccc1,4 (inactive)
13,Cc1ccc(SC(C)c2nc(-c3ccncc3)no2)cc1 (centres undefined),4 (inactive)
14,C=C(C)COc1ccc(-c2nc(-c3cccnc3)no2)cc1,3 (inactive)
15,Cc1cc(OCc2nc(-c3ccncc3)no2)c(C)c(C)c1Br,4 (inactive)
16,COc1cccc(-c2noc(-c3ccc(C)cc3Cl)n2)c1,4 (inactive)
17,Cc1cccc(-c2noc(COc3ccc(Cl)cc3C)n2)c1,4 (inactive)
18,O=C(CSc1nnc(-c2ccccc2Cl)o1)Nc1ccc(F)cc1,4 (inactive)
19,CC(Sc1nnc(-c2ccccc2)o1)C(=O)Nc1nccs1 (centres undefined),4 (inactive)
20,Clc1ccccc1OCc1nc(-c2cccs2)no1,4 (inactive)

row,SMILES,survival and reproduction score
1,Fc1ccc(-c2noc(COc3cccc(Cl)c3)n2)cc1,4 (inactive)
2,O=C(CSc1nnc(-c2ccc(Cl)cc2)o1)Nc1ccccc1C(F)(F)F,4 (inactive)
3,COc1ccc(-c2nnc(SCC(=O)Nc3ccccc3C(C)C)o2)cc1,4 (inactive)
4,CC(=O)Nc1c(C)ccc(CNC(=O)CSc2nnc(-c3ccc(C(C)(C)C)cc3)o2)c1C,4 (inactive)
5,COc1ccc(NC(=O)CSc2nnc(-c3ccccc3C)o2)cc1,4 (inactive)
6,COc1cccc(-c2nc(-c3ccc(Br)cc3)no2)c1,0 (active)
7,COc1ccc(-c2noc(-c3ccc(C)c(Cl)c3)n2)cc1,4 (inactive)
8,Cc1ccccc1OCc1nc(-c2ccc3c(c2)OCO3)no1,4 (inactive)
9,COc1ccc(-c2noc(CSc3ccc(C)cc3)n2)cc1,4 (inactive)
10,CCOC(=O)c1ccc(NC(=O)c2ccccc2-c2nc(-c3cccc(C)c3)no2)cc1,4 (inactive)
11,CCOc1ccccc1-c1nc(-c2ccc(NC(=O)CCc3ccc(OC)cc3)cc2)no1,4 (inactive)
12,COc1cccc(-c2noc(COc3ccc(C)c(C)c3)n2)c1,4 (inactive)
13,Cc1ccc(OCc2nc(-c3cccnc3)no2)cc1C,4 (inactive)
14,CCN(C(=O)CSc1nnc(-c2ccncc2)o1)c1ccccc1,4 (inactive)
15,Cc1cc(OCc2nc(-c3cccnc3)no2)ccc1Cl,4 (inactive)
16,Cn1cc(C(=O)CSc2nnc(-c3cccc(Cl)c3)o2)c2ccccc21,4 (inactive)
17,CCn1c(SCc2ccc(OC)cc2)nnc1-c1ccco1,4 (inactive)
18,Cc1ccc(-c2nnc(SCC(=O)Nc3cc(C)c(C)cc3Br)o2)cc1,4 (inactive)
19,CCOc1cc(-c2nc(-c3ccc(C)nc3OC)no2)cc(OCC)c1OCC,4 (inactive)
